Screening results deposited in PubChem by National Center for Advancing Translational Sciences (NCATS).
A selection: hits, their analogues and other compounds. The true share with any hit is near 19%.
ELG1 DNA repair: inhibitors of ELG1-dependent DNA repair in HEK293T cells. HEK293T ELG1-luciferase reporter, luminescence, 16 h; DNA damage induced by 5-fluorouridine. Potency, µM (top dose mostly 46.1 µM), for inactives: at the highest dose activity change, negative = inhibition, most hits filed as inhibitors. 2.3% of 330,000 active. AID 504467; further: potency means the concentration at half of the fitted maximal effect; nearly all actives have a fitted effect of over 55% in size
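Overnight (16 hr) co-exposure of 2,000 cells/well to 5-fluorouridine and compound at 37 °C preceded detection. Luciferase was quantified via ONE-Glo luminescence; loss of signal denotes inhibition.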
HT1080NT lethal: kills 2HG-producing HT-1080-NT fibrosarcoma cells | HT-1080-NT fibrosarcoma viability, CellTiter-Glo ATP luminescence, 48 h | Potency, µM (series often up to 46.1 µM), for inactives: at the top dose activity, negative = less viability, actives largely listed as cytotoxic | 1.6% of 360,000 active;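 further: NT is the 2HG producing partner of a matched IDH1 knockdown line; potency means the concentration at half of the fitted maximal effect; 0% = DMSO-treated cells and -100% = media-only wells without cells; nearly all actives have a fitted effect of over 55% in size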
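Viability of the 2HG-overproducing fibrosarcoma line after 48 hours of compound exposure at 37 degrees C was determined by luminescence with CellTiter-Glo, and concentration-effect curves were then fitted and categorized.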
TDP1 cell noCPT: qHTS for Inhibitors of human tyrosyl-DNA phosphodiesterase 1 (TDP1): qHTS in cells in absence of CPT. AID 686978, 2013. DT40 Tdp1-/- hTDP1 cells, no CPT, ATP luminescence, 48 h. Potency, µM (doses to about 46.2 µM), for inactives: top-dose activity change, negative = growth inhibition, actives largely listed as inhibitors. 15% of 420,000 active; further: potency means the concentration at half of the fitted maximal effect; nearly all actives have a fitted effect of over 55% in size
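Luminescent ATP content (CellTiter-Glo) served as the growth readout. Knockout chicken DT40 cells expressing human TDP1 were exposed to compounds without camptothecin for a minimum 48 hr at 37 °C.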
IL1B secr inh: inflammasome signaling inhibition, IL-1 beta readout | activity change, % at 57.5 µM | 4.7% of 360,000 active | THP-1 LPS/ATP IL-1B secretion, AlphaLISA, 16 h; hits give low values | AID 743279; in the data active means activity change below about -50%; inconclusive means mostly about -30% to -49%
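Secreted IL-1B measured by AlphaLISA bead assay after 16 h compound exposure of THP-1 cells; compounds (final up to 57.5 uM) added 1 h before LPS (250 ng/mL) and ATP (1.25 mM) stimulation; lower signal means less secretion.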
DT40 TDP1 CPT: DT40-hTDP1 cell growth loss with CPT; AID 686979; 12% of 420,000 active; Potency, µM (doses to about 46.2 µM), for inactives: at the top dose activity change, negative = growth inhibition, actives largely listed as inhibitors; chicken DT40 Tdp1-/-;hTDP1 cells + 20 nM CPT, ATP luminescence, 48 h; further: potency means the concentration at half of the fitted maximal effect; nearly all actives have a fitted effect of over 55% in size
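Chicken DT40 Tdp1-/- cells complemented with human TDP1, 400 cells/well, exposed to compounds plus 20 nM camptothecin for at least 48 h at 37 C; viability read as ATP content by CellTiter-Glo luminescence.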
HT1080 IDH1KD tx: toxicity to HT-1080 IDH1 knockdown cells (counter line); HT-1080 IDH1 knockdown viability, ATP luminescence, 48 h; Potency, µM (series often up to 46.1 µM), for inactives: at the top dose activity, negative = toxicity, hits mostly cytotoxic; 2% of 360,000 active; AID 686971;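 further: potency means the concentration at half of the fitted maximal effect; 0% = DMSO wells and -100% = cell-free medium wells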
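After a 2 h attachment period, IDH1KD HT-1080 cells took pin-transferred compound for 48 h at 37 °C; ATP-based luminescence after 10 min room-temperature reagent incubation reported viability.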
The depositor's hits bear a star; ? = inconclusive; · = no result shown; [ ] = remark or other dose. Unless noted, the call rests on the fitted dose curve; in most records, active means well fitted curve in the direction sought with a large enough effect; inconclusive means small, poorly fitted or top-dose-only effect, or another doubt; inactive means no such curve, though single readings can be large; an effect the other way counts as inactive or inconclusive. Unless noted, on the % scale 0 is the no-effect control and ±100 the full control effect.

SMILES	ELG1 DNA repair	HT1080NT lethal	TDP1 cell noCPT	IL1B secr inh	DT40 TDP1 CPT	HT1080 IDH1KD tx
CCOc1ccc(CN2CCCC(C(=O)c3ccccc3OC)C2)cc1 (configuration not stated)	0%	-25%	?	-58*	?	-26%
COC(=O)C1C(O)CC2CCC1N2C (configuration not stated)	24%	?	-5%	6	7%	-5%
C=C1C2C[C@@]3([C@@H]1O)[C@@H](C[C@@H]2O)[C@@]12C4[C@@H]3C[C@@H]1[C@@](C)(CC[C@@H]2O)CN4CC	?	14%	2%	22	10%	1%
c1ccc(C(OCCN2CCN(c3ncccn3)CC2)c2ccccc2)cc1	·	3%	?	-76*	?	-3%
CCCNc1nc(OC)nc(N2CC3CC(C2)c2cccc(=O)n2C3)n1 (configuration not stated)	-3%	-6%	13%	0	0%	2%
CC1(C)Cc2c(sc3nc4n(-c5ccccc5)c(=O)c(CCC(=O)O)nn4c(=O)c23)CO1	?	6%	-29%	13	?	-4%
Cc1ccccc1Cn1cccc(C(=O)Nc2nc3ccccc3s2)c1=O	·	·	16µM*	·	16µM*	·
O=C(c1ccc2c(c1)N(Cc1ccc(F)cc1Cl)C(=O)c1ccccc1S2)N1CCC2(CC1)OCCO2	·	·	23µM*	·	23µM*	·
CNCc1ccccc1	·	·	?	·	2%	·
O=C1/C(=C\c2cccnc2)N2CCC1CC2	-1%	-4%	?	?	2%	1%
Cc1ccc(-n2c(=S)[nH]c3ccc(C)cc3c2=O)cc1	·	-5%	-14%	12	?	9%
CN[C@@H](C)[C@@H](O)c1ccccc1	9%	·	9%	-1	-6%	·
CCC(=Nc1ccc2c(c1)CCC2)c1c(O)n(C)c(=O)n(C)c1=O	?	-2%	21µM*	29	12µM*	-3%
CCN1CCN(C(=O)COc2ccc3oc4c(c3c2)CCCC4)CC1	0%	-3%	21µM*	10	?	-22%
COC(=O)C1=C(c2ccc(C(C)=O)cc2)C[C@@H]2CC[C@H]1N2C(=O)NCCO	11%	22%	0%	13	6%	9%
COc1ccc(OCC(=O)N2CCN(Cc3nc4cc([N+](=O)[O-])ccc4n3C)CC2)cc1	?	-7%	?	-8	15µM*	-6%
COC(=O)C1=C(c2ccc(-c3ccccc3)c(F)c2)C[C@@H]2CC[C@H]1N2C(=O)N1CCCC1	-16%	-19%	1.2µM*	-69*	1.6µM*	-26%
C[C@H]1CN([C@@H](C)CO)C(=O)c2cc(-c3cccnc3)cnc2O[C@H]1CN(C)Cc1ccc(Oc2ccccc2)cc1	·	0%	?	-4	?	-15%
COC(=O)C1=C(c2ccc(C(C)=O)cc2)C[C@@H]2CC[C@H]1N2C(=O)NCc1ccc(F)cc1	3%	?	?	6	-8%	10%
CCOS(C)(=O)=O	12%	27%	-5%	2	2%	9%
COC(=O)COc1cc(Cl)c(Cl)cc1Cl	·	·	5%	·	17%	·
Cc1cc(OCC(=O)N2CCC(C(=O)O)(c3ccccc3)CC2)c2c(C)c(C)c(=O)oc2c1	27%	0%	-1%	18	-1%	-6%
Cc1cccc(CN2CCc3nc(N4CCN(c5ccccn5)CC4)ncc3C2)c1	·	·	10µM*	·	15µM*	·
C=CCn1c(O)c(C(CC)=NCCC2=CCCCC2)c(=O)[nH]c1=O	-2%	6%	-30%	30	?	3%
C[C@H](CO)N1C[C@H](C)[C@@H](CN(C)C(=O)Oc2cccc3ccccc23)OCc2cn(nn2)CCCC1=O	·	-4%	-26%	26	?	-2%
SMILES	ELG1 DNA repair	HT1080NT lethal	TDP1 cell noCPT	IL1B secr inh	DT40 TDP1 CPT	HT1080 IDH1KD tx
O=C(COc1ccc(Cl)cc1)N(c1ccccc1Cl)C1CN2CCC1CC2 (configuration not stated)	1%	?	16µM*	-75*	23µM*	16µM*
COc1ccc(C2=C(C(C)=O)Sc3nnc(-c4ccc(C)cc4)n3N2C(C)=O)cc1OC	·	·	4.6µM*	·	2.9µM*	·
O=C(NCCO)c1nsnc1NCCCl	3%	0%	7%	47	9%	-1%
CSc1ccc(CNC(C)C(O)c2ccccc2)cc1 (configuration not stated)	2%	?	?	-1	-30%	-4%
O=c1[nH]c2ccccc2n1C1CCN(C(c2nnnn2Cc2ccccc2)C2CC2)CC1 (configuration not stated)	·	?	21µM*	-5	16µM*	21µM*
CC(NC(=O)c1cc(F)ccc1F)c1nnc2n1CCN(Cc1ccc(-c3ccccc3)cc1)CC2 (configuration not stated)	·	·	?	·	-1%[9.04 µM]	·
CCOCCCNC(=O)c1c[nH]c2ccc(S(=O)(=O)N(C)c3ccc(Cl)cc3F)cc2c1=O	·	·	16µM*	·	23µM*	·
C[C@H](CO)N1C[C@H](C)[C@H](CN(C)S(=O)(=O)c2ccc(Cl)cc2)OCc2ccccc2-c2c(n(C)c3ccccc23)C1=O	·	?	9.2µM*	-15	26µM*	?
Cc1ccc2c(c1)C1CN(C)CCC1N2C(=O)CCCN1C(=O)c2cccc3cccc(c23)C1=O (configuration not stated)	7%	·	?	-14	-11%	?
COc1ccc2nc(NC3=NCCN3)sc2c1	?	1%	-3%	13	4%	3%
CC(C)c1oc(=O)cc2c1[C@@H](O)[C@H]1OC(=O)[C@@]3(C)C[C@@H](O)[C@@H](O)[C@@]2(C)C13 (some centres not stated)	?	?	1.8µM*	-8	2.1µM*	10µM*
COC(=O)C1=C(c2cccc(OCc3ccccc3)c2)C[C@@H]2CC[C@H]1N2C(=O)NCCOc1ccccc1Cl	-28%	-7%	23µM*	-25	?	-10%
O=C(COc1ccc(Cl)cc1)N(c1ccc(Cl)cc1)C1CN2CCC1CC2 (configuration not stated)	24%	16µM*	16µM*	-95*	?	15µM*
CCCCn1nnnc1C(c1cccc(OC)c1OC)N1CCC2(CC1)C(=O)NCN2c1ccccc1 (configuration not stated)	·	?	?	-30	?	-24%
